The record followed here is PubChem BioAssay AID652257 (The Scripps Research Institute Molecular Screening Center, 2013).

About 4,800 (1.3%) of roughly 370,000 compounds were called active. For the sample, actives were picked, then their nearest neighbours and some compounds at random. A number with no mark means an inactive call.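 How the source made its calls: active means inhibition above about 21% made by adding two undisclosed values (limit read from the data); inactive means the rest.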

Chain of Protein arginine N-methyltransferase 1 (Homo sapiens) (Q99873 whole entry, looked up): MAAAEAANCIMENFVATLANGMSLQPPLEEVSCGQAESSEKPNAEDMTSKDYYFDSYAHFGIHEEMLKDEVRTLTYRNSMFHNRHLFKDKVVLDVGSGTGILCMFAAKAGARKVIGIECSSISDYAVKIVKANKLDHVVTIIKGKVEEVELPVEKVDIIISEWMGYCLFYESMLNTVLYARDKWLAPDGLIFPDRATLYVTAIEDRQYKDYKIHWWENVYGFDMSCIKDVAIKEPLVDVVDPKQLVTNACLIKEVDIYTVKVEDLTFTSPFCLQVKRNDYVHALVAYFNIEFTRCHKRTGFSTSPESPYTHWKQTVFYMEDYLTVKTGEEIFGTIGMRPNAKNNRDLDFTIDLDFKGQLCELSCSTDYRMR

The test addresses Protein arginine N-methyltransferase 1 (Homo sapiens) (UniProt Q99873). Put plainly: human PRMT1 activity-probe blockers – biochemical, fluorescence polarization, primary screen (AID 652257). To be noted: recombinant PRMT1, activity-based probe fluorescence polarization; at 2.79 µM; active compounds read high. (In fluorescence polarisation assays a small probe gives low polarisation when free and higher when bound to something large.)
The term inhibition denotes the drop in the measured response relative to a control, in per cent. In the case of `O=C(Oc1ccc(Br)cc1C(=S)N1CCOCC1)c1cccc([N+](=O)[O-])c1`, the inhibition is 5.11%.

With `S=c1[nH]c2ccccc2c2ccccc12`, the inhibition was 13.6%.

As for `Cc1cccc(C(=O)NC(=S)N2CCN(c3ccc([N+](=O)[O-])cc3)CC2)c1`, the inhibition is -2.54%.

In the case of `CCC(=C/c1sc2ccc3ccccc3c2[n+]1C)/C=C1\Sc2ccc3ccccc3c2N1C`, the inhibition is 75.6% (active).

Take `Cc1nc(CNc2ncnc3ccc(-c4ccc5c(c4)OCO5)cc23)cs1`: the inhibition was 6.73%.

For `O=C(NCc1cccs1)C1CCN(S(=O)(=O)c2ccccc2[N+](=O)[O-])CC1`, the inhibition is -2.52%.

Take `COC(=O)[C@H](C(C)C)N(CCc1cn(Cc2ccccc2)nn1)S(=O)(=O)c1ccc(F)cc1Br`: the inhibition is 0.27%.

As for `CN(C)c1ccc(C(CC(=O)O)C(=O)O)cc1` (centres undefined), the inhibition was 39.2% (active).

For `CC(NC(=O)c1cc(=O)[nH]c2ccccc12)c1ccc(F)cc1F` (centres undefined), the inhibition is 0.78%.

For the compound `CSc1sc(C(=O)NC(=O)NCc2cccnc2)c(C)c1-c1ccon1`, the inhibition is 1.09%.

With `Cc1ccc(C)c(NC(=O)CCS(=O)(=O)c2ccccc2)c1`, the inhibition is 10%.

As to `COC(=O)[C@]12C[C@H](CC(=O)NCc3cccc4ccccc34)C(=O)N(CCc3ccc(OC)c(OC)c3)C1=C[C@H](C1CCCC1)O[C@@H]2C`, the inhibition is -7.72%.

Turning to `O=C1CC(c2ccc3c(c2)OCO3)N=C2N(CC3CC3)C/C(=C/c3ccccc3)N12` (centres undefined), the inhibition is -0.31%.

`COc1cccc(Cn2cc(COC(=O)Nc3ccc(F)cc3)nn2)c1`: the inhibition is 0.72%.

For the compound `O=C(CN1C(=O)S/C(=C\c2ccccc2F)C1=O)NCCCn1ccnc1`, the inhibition is 29.4% (active).

Take `O=C(CSc1nc2sc3c(c2c(=O)n1-c1ccccc1)CCCC3)NN=Cc1ccc(OCc2ccccc2)cc1`: the inhibition is 0.97%.

Consider `Cn1c(SCC(=O)N2CCCc3ccccc32)nc2ccccc2c1=O`, for which the inhibition is 0.04%.

As for `O=C(Oc1ccccc1Cl)c1ccc(N2CCOCC2)c([N+](=O)[O-])c1`, the inhibition was -1.29%.

Turning to `CCN(CC(=O)Nc1ccc(OC)cc1)C(=O)c1ccc(Cl)c(S(=O)(=O)N2CCCC2)c1`, the inhibition is -2.9%.

For the compound `COc1ccc(C)cc1NC(=S)N1CCOCC1`, the inhibition was -1.44%.

For `CC(C)CNC(=O)COC(=O)/C=C/c1ccco1`, the inhibition is 3.56%.

Consider `C=C1c2c(Cl)ccc(O)c2C(O)=C2C(=O)[C@]3(O)C(O)=C(C(N)=O)C(=O)[C@@H](N(C)C)[C@@H]3[C@@H](O)C12` (some centres undefined), for which the inhibition was 44.5% (active).

On to `CC(C)CNc1cccc2c1S(=O)(=O)N(Cc1cn(Cc3ccc(Cl)cc3)nn1)Cc1ccccc1O2`, for which the inhibition is -5.99%.

With `COC(=O)c1c(C)oc2ccc(N(C(=O)Oc3ccccc3)S(=O)(=O)c3ccccc3)cc12`, the inhibition was 1.53%.
